{"source": "the supplement of paper PMC8728848", "binders": {"B1": {"name": "GS7807G-bfa-506-18-506 (Bacteroides fragilis) (protein)", "chain": "ASCDKFDEINTDPDATTKVTSSLLATGLLLDITSSSASKSFIYDELLAKQMAWGESMEDYQYNVFGRSGFGGYTTLINAQKMVESVSDDNVNAYDGLAHFIKAYKIFYMSMEMGDLPYEEALQGELGLVRPKYNTQKEVMNFILSDLETAYELFSTAKDFDGDPILGGSISKWKKATTAFQLKVLMHLSKKESDADLKVKERFARIVASGSLMESNEDNLQMKYADKANTVYPFHNTNTKHAGYAMLSTMLIDKFKATGDIRMFYYAKPAKAKLNEGVTADSWDAYIGTDPSLPFEQIEKAYATEQYSGFNARYTDYPSGEPVVRLGYAEQNFILAEAAVRGWISGDASAYYKKAIRAHMEFIASNTPDEEVYHHGHPITEEAIAAFLETPAIQLSGEKEEDIEKILTQRYLASFMQHPYDVYYDYRRTGYPVLPINPATNRNTMNDRLPMRWMYPKSESDYNLEHQNEALERQFGGVDDVNKLMWILQ"}}, "experiment_in_all_cases": "glycan array binding signal (z-score within array); higher = stronger binding", "settings_in_all_cases": "glycan notation: IUPAC condensed, linker removed", "key": {"[1]": {"molecular_target": "Gal(b1-4)GlcNAc(b1-3)Gal(b1-4)GlcNAc(b1-3)Gal(b1-4)GlcNAc(b1-2)[Gal(b1-4)GlcNAc(b1-3)Gal(b1-4)GlcNAc(b1-3)Gal(b1-4)GlcNAc(b1-6)]Man(a1-6)[Gal(b1-4)GlcNAc(b1-3)Gal(b1-4)GlcNAc(b1-3)Gal(b1-4)GlcNAc(b1-2)Man(a1-3)]Man(b1-4)GlcNAc(b1-4)[Fuc(a1-6)]GlcNAc", "procedure,_shortened": "(§1)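 The binding signal is a Z-score computed within each array and averaged over linkers. Arrays of the same protein sequence at different concentrations or buffers were also averaged together. Data originate from 3228 arrays in the Consortium for Functional Glycomics database, kept only where the protein sequence was available.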"}, "[2]": {"molecular_target": "Gal(b1-4)GlcNAc(b1-3)Gal(b1-4)GlcNAc(b1-3)Gal(b1-4)GlcNAc(b1-3)Gal(b1-4)GlcNAc(b1-3)Gal(b1-4)GlcNAc(b1-2)[Gal(b1-4)GlcNAc(b1-3)Gal(b1-4)GlcNAc(b1-3)Gal(b1-4)GlcNAc(b1-3)Gal(b1-4)GlcNAc(b1-3)Gal(b1-4)GlcNAc(b1-6)]Man(a1-6)[Gal(b1-4)GlcNAc(b1-3)Gal(b1-4)GlcNAc(b1-3)Gal(b1-4)GlcNAc(b1-3)Gal(b1-4)GlcNAc(b1-3)Gal(b1-4)GlcNAc(b1-2)Man(a1-3)]Man(b1-4)GlcNAc(b1-4)[Fuc(a1-6)]GlcNAc", "procedure,_shortened": "as §1"}, "[3]": {"molecular_target": "Gal(b1-4)GlcNAc(b1-3)GalNAc", "procedure,_shortened": "as §1"}, "[4]": {"molecular_target": "Gal(b1-4)GlcNAc(b1-6)[Gal(b1-4)GlcNAc(b1-3)]GalNAc", "procedure,_shortened": "as §1"}, "Gal3S4S(b1-4)GlcNAc": {"molecular_target": "Gal3S4S(b1-4)GlcNAc", "procedure,_shortened": "as §1"}, "Gal4S(b1-4)GlcNAc": {"molecular_target": "Gal4S(b1-4)GlcNAc", "procedure,_shortened": "as §1"}, "GalNAc(a1-3)GalNAc": {"molecular_target": "GalNAc(a1-3)GalNAc", "procedure,_shortened": "as §1"}, "[5]": {"molecular_target": "GalNAc(b1-3)Gal(a1-4)Gal(b1-4)GlcNAc(b1-3)Gal(b1-4)Glc", "procedure,_shortened": "as §1"}, "GalNAc(b1-3)GalNAc": {"molecular_target": "GalNAc(b1-3)GalNAc", "procedure,_shortened": "as §1"}, "GalNAc(b1-3)GlcNAc": {"molecular_target": "GalNAc(b1-3)GlcNAc", "procedure,_shortened": "as §1"}, "GalNAc3S(b1-4)GlcNAc3S": {"molecular_target": "GalNAc3S(b1-4)GlcNAc3S", "procedure,_shortened": "as §1"}, "[6]": {"molecular_target": "GlcNAc(a1-6)Gal(b1-4)GlcNAc", "procedure,_shortened": "as §1"}, "[7]": {"molecular_target": "GlcNAc(b1-3)Gal(b1-4)GlcNAc(b1-2)[GlcNAc(b1-3)Gal(b1-4)GlcNAc(b1-6)]Man(a1-6)[GlcNAc(b1-3)Gal(b1-4)GlcNAc(b1-2)Man(a1-3)]Man(b1-4)GlcNAc(b1-4)GlcNAc", "procedure,_shortened": "as §1"}, "[8]": {"molecular_target": "GlcNAc(b1-3)Gal(b1-4)GlcNAc(b1-3)Gal(b1-4)GlcNAc(b1-3)Gal(b1-4)GlcNAc(b1-2)Man(a1-3)[GlcNAc(b1-3)Gal(b1-4)GlcNAc(b1-3)Gal(b1-4)GlcNAc(b1-3)Gal(b1-4)GlcNAc(b1-2)Man(a1-6)]Man(b1-4)GlcNAc(b1-4)GlcNAc", "procedure,_shortened": "as §1"}, "[9]": {"molecular_target": "GlcNAc(b1-3)[GlcNAc(b1-6)]GalNAc", "procedure,_shortened": "as §1"}, "Kdn(a2-3)Gal(b1-3)GalNAc": {"molecular_target": "Kdn(a2-3)Gal(b1-3)GalNAc", "procedure,_shortened": "as §1"}, "Kdn(a2-3)Gal(b1-4)Glc": {"molecular_target": "Kdn(a2-3)Gal(b1-4)Glc", "procedure,_shortened": "as §1"}, "[10]": {"molecular_target": "Man(a1-3)[Man(a1-6)]Man(a1-6)[Man(a1-3)]Man(b1-4)GlcNAc(b1-4)GlcNAc", "procedure,_shortened": "as §1"}, "[11]": {"molecular_target": "Neu5Ac(a2-3)Gal(b1-3)GalNAc(b1-3)Gal(a1-4)Gal(b1-4)Glc", "procedure,_shortened": "as §1"}, "[12]": {"molecular_target": "Neu5Ac(a2-3)Gal(b1-3)GlcNAc", "procedure,_shortened": "as §1"}, "[13]": {"molecular_target": "Neu5Ac(a2-3)Gal(b1-3)GlcNAc(b1-2)Man", "procedure,_shortened": "as §1"}, "[14]": {"molecular_target": "Neu5Ac(a2-3)Gal(b1-3)GlcNAc(b1-2)Man(a1-3)[GlcNAc(b1-4)][Neu5Ac(a2-3)Gal(b1-3)GlcNAc(b1-2)Man(a1-6)]Man(b1-4)GlcNAc(b1-4)GlcNAc", "procedure,_shortened": "as §1"}, "[15]": {"molecular_target": "Neu5Ac(a2-3)Gal(b1-4)GlcNAc(b1-2)Man(a1-3)[Neu5Ac(a2-3)Gal(b1-4)GlcNAc(b1-2)Man(a1-6)]Man(b1-4)GlcNAc(b1-4)[Fuc(a1-6)]GlcNAc", "procedure,_shortened": "as §1"}, "[16]": {"molecular_target": "Neu5Ac(a2-6)Gal(b1-4)GlcNAc(b1-2)Man(a1-3)[Neu5Ac(a2-6)Gal(b1-4)GlcNAc(b1-2)Man(a1-6)]Man(b1-4)GlcNAc(b1-4)[Fuc(a1-6)]GlcNAc", "procedure,_shortened": "as §1"}, "[17]": {"molecular_target": "Neu5Ac(a2-6)Gal(b1-4)GlcNAc(b1-2)[Neu5Ac(a2-6)Gal(b1-4)GlcNAc(b1-4)]Man(a1-3)[GlcNAc(b1-4)][Neu5Ac(a2-6)Gal(b1-4)GlcNAc(b1-4)Man(a1-6)]Man(b1-4)GlcNAc(b1-4)GlcNAc", "procedure,_shortened": "as §1"}, "[18]": {"molecular_target": "Neu5Ac(a2-6)Gal(b1-4)GlcNAc(b1-3)Gal(b1-4)[Fuc(a1-3)]GlcNAc(b1-3)Gal(b1-4)[Fuc(a1-3)]GlcNAc", "procedure,_shortened": "as §1"}, "[19]": {"molecular_target": "Neu5Ac(a2-6)Gal(b1-4)GlcNAc(b1-3)GalNAc", "procedure,_shortened": "as §1"}, "[20]": {"molecular_target": "Neu5Ac(a2-8)Neu5Ac(a2-3)Gal(b1-3)GalNAc(b1-4)[Neu5Ac(a2-8)Neu5Ac(a2-3)]Gal(b1-4)Glc", "procedure,_shortened": "as §1"}, "[21]": {"molecular_target": "Neu5Gc(a2-8)Neu5Gc(a2-3)Gal(b1-4)GlcNAc", "procedure,_shortened": "as §1"}}, "note": "Only a selection was taken, and the strongest signals are over-represented in it overall.", "data": [{"binder": "B1", "values": [{"measurement": "glycan array binding signal (z-score)", "setting": "[1]", "result": 2.78}, {"measurement": "glycan array binding signal (z-score)", "setting": "[2]", "result": 4.67}, {"measurement": "glycan array binding signal (z-score)", "setting": "[3]", "result": -0.443}, {"measurement": "glycan array binding signal (z-score)", "setting": "[4]", "result": 1.86}, {"measurement": "glycan array binding signal (z-score)", "setting": "Gal3S4S(b1-4)GlcNAc", "result": -0.454}, {"measurement": "glycan array binding signal (z-score)", "setting": "Gal4S(b1-4)GlcNAc", "result": -0.273}, {"measurement": "glycan array binding signal (z-score)", "setting": "GalNAc(a1-3)GalNAc", "result": -0.209}, {"measurement": "glycan array binding signal (z-score)", "setting": "[5]", "result": -0.567}, {"measurement": "glycan array binding signal (z-score)", "setting": "GalNAc(b1-3)GalNAc", "result": -0.744}, {"measurement": "glycan array binding signal (z-score)", "setting": "GalNAc(b1-3)GlcNAc", "result": 0.616}, {"measurement": "glycan array binding signal (z-score)", "setting": "GalNAc3S(b1-4)GlcNAc3S", "result": -0.726}, {"measurement": "glycan array binding signal (z-score)", "setting": "[6]", "result": -0.271}, {"measurement": "glycan array binding signal (z-score)", "setting": "[7]", "result": 0.698}, {"measurement": "glycan array binding signal (z-score)", "setting": "[8]", "result": 0.543}, {"measurement": "glycan array binding signal (z-score)", "setting": "[9]", "result": -0.871}, {"measurement": "glycan array binding signal (z-score)", "setting": "Kdn(a2-3)Gal(b1-3)GalNAc", "result": -0.399}, {"measurement": "glycan array binding signal (z-score)", "setting": "Kdn(a2-3)Gal(b1-4)Glc", "result": -0.306}, {"measurement": "glycan array binding signal (z-score)", "setting": "[10]", "result": 3.61}, {"measurement": "glycan array binding signal (z-score)", "setting": "[11]", "result": -0.786}, {"measurement": "glycan array binding signal (z-score)", "setting": "[12]", "result": -0.636}, {"measurement": "glycan array binding signal (z-score)", "setting": "[13]", "result": 2.81}, {"measurement": "glycan array binding signal (z-score)", "setting": "[14]", "result": -0.528}, {"measurement": "glycan array binding signal (z-score)", "setting": "[15]", "result": -0.269}, {"measurement": "glycan array binding signal (z-score)", "setting": "[16]", "result": 4.41}, {"measurement": "glycan array binding signal (z-score)", "setting": "[17]", "result": -0.864}, {"measurement": "glycan array binding signal (z-score)", "setting": "[18]", "result": -0.153}, {"measurement": "glycan array binding signal (z-score)", "setting": "[19]", "result": 2.85}, {"measurement": "glycan array binding signal (z-score)", "setting": "[20]", "result": 0.197}, {"measurement": "glycan array binding signal (z-score)", "setting": "[21]", "result": -0.712}]}]}
